Laboratory results reported in PubChem BioAssay (NCI).
Compounds without any hit were thinned out: in the full panel of roughly 83,000, 20% have a hit.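 Compound tested at a single concentration for 48 hours in 96-well plates; a percent growth value below 10 was scored as active.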 Values without a mark were called inactive. The source made the active and inactive calls.

Each compound was assayed on TK-10 renal (assay: NCI-60 one-dose screen, 48 h (100 = growth as untreated, 0 = no growth, -100 = all killed)). Details: 10 µM unless noted.

Structure (SMILES)	growth
COc1ccccc1/C=C/C1=C(C)CCC(c2ccccc2OC)C1C (stereo not given)	41.1%
COc1cc(OCc2cccc(-c3ccc4c(c3)OCCO4)c2C)cc(OC)c1C=O	43.4%
COc1ccccc1-c1nc2ccc3[nH]ncc3c2c2c1CCCC2	60.4%
CC(=O)OCCOc1cc(Cl)c(Cl)cc1Cl	106%
CC1(C)CC(=O)C2=C(C1)OC(C(=O)c1ccccc1)C2c1cccc(Oc2ccccc2)c1 (stereo not given)	63.8%
CC1OC(C(=O)N2CCN(CCO)CC2)CC1COC1CCCCC1 (stereo not given)	129% [50 µM]
COc1ccccc1NC(=O)n1c(=O)cc(C)c2ccc(O)cc21	111%
COc1ccc2c(c1)C(c1c[nH]c3ccccc13)(c1c[nH]c3ccccc13)CCO2	59.7%
CC(C)(C)n1cc(-c2ccnc(NCCNS(=O)(=O)c3cccc4ccccc34)c2)c(-c2cccc(O)c2)n1	97.2%
COc1cc(C2=Nc3c(N)nc(N)nc3NC(c3cccc(Nc4ccnc5cc(C(F)(F)F)ccc45)c3)C2)cc(OC)c1OC (stereo not given)	108%
Nc1nc(=O)n([C@H]2CC=C(CO)O2)cc1F	99.3%
CS(=O)(=O)c1ccc(/C(=N/NC(N)=S)c2ccc(F)cc2)cc1	115%
O=c1n(C2OC(CO)C(O)C2O)ccc2nccn12 (stereo not given)	122%
Cc1c(N2CCCCC2)[nH]c2ccccc12	121%
O=C1CCc2c(sc3[nH]c(=S)n(-c4cc(C(F)(F)F)cc(C(F)(F)F)c4)c(=O)c23)C1	2.81% (active)
Nc1nc(N)c2c(n1)NC(c1ccc3c(c1)OCO3)CC(c1cccc(Nc3ccncc3)c1)=N2 (stereo not given)	99.6%
CCCCCCCC/C=C\CCCCCCCCOc1ccc(CC(=O)NCC[N+]2(C)CCCC2)cc1	38.5%
Cn1cc(-c2csc(-c3cn(CCO)c4ccc(F)cc34)n2)c2cccnc21	47.7%
CCOC(=O)C1=CCC(n2cc(F)c(=O)[nH]c2=O)O1 (stereo not given)	110%
CC1(C)CC[C@]2(CO)CC[C@]3(C)C(=CC[C@@H]4[C@@]5(C)CCNCC(C)(C)[C@@H]5CC[C@]43C)[C@@H]2C1	95%

Structure (SMILES)	growth
O=C(CN1C(=O)NC2NC(=O)NC21)N/N=C/c1cccc([N+](=O)[O-])c1 (stereo not given)	106%
[2H]C([2H])([2H])Oc1ccc(/C=C/C(=O)/C=C(O)/C=C/c2ccc(OC([2H])([2H])[2H])c(OC([2H])([2H])[2H])c2)cc1OC([2H])([2H])[2H]	54.4%
Cc1nn(C)c2ncnc(Nc3ccccc3Br)c12	97%
COc1cc(NC(=O)c2cncnc2Nc2ccc3c(ccn3Cc3cccc(F)c3)c2)cc(OC)c1	76.8%
C=C1CC[C@@H]2[C@](C)(COC(C)=O)[C@H](OC(C)=O)CC[C@@]2(C)[C@@H]1CC(Nc1ccc(S(=O)(=O)Nc2nccc(C)n2)cc1)C1=CCOC1=O (stereo not given in full)	83%
Cc1nc2c(c(-c3ccccc3)n1)Cc1c(ccc3ccccc13)O2	106%
CCCc1cc(CCC)n2nc(N)nc2n1	114%
Clc1ccc(C2=Nn3c(nnc3-c3cc(Cl)cc(Cl)c3Cl)SC2)cc1	87.4%
CCN(CC)CCN1C(=O)c2c(c(C)c3c(oc4cc(OC)ccc43)c2C)C1=O	100%
O=C1c2cccnc2C(=O)c2c1c(C(=O)OCCCN1CCOCC1)c1ccccn21	21.9%
CCCCN(CCC#N)C(N)=O	98.9%
O=C(OCC(O)(CO)C(=O)NC12CC3CC(CC(C3)C1)C2)c1ccc(Cl)cc1 (stereo not given)	85.3%
CC1(C)C2=C(C(=O)N1Cc1ccccc1)C(c1ccco1)N(C(=O)C1CCC1)CCN2 (stereo not given)	93.9%
CN1CC(c2ccccc2)C(C(=O)c2ccc(Br)cc2)C12C(=O)Nc1ccccc12 (stereo not given)	109%
Nc1ncc(-c2ccc3ncnc(N4CCc5cc(F)c(Cl)cc54)c3c2)cn1	21.8%
CCCCCN(CCCCC)CC(O)c1c(Cl)ccc2ccccc12 (stereo not given)	98.1%
CNC(=O)c1cc(Oc2ccc3nc(NC(=O)NC(C)C)sc3c2)ccn1	88.6%
Nc1ccc(Cl)c2c(=O)c3ccccc3[nH]c12	78.1%
CNC(=O)c1cc(Oc2cccc3nc(NC(=O)Nc4ccc(F)cc4F)ccc23)ccn1	-37.7% (active)
N#Cc1c(-c2ccc(F)cc2)cc(-c2cccc(Cl)c2)[nH]c1=O	54.3%
